About 83,000 compounds went through this panel and 20% of them were active in at least one assay; those are over-represented in the sample as a whole.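 Negative percent growth values reflect cell death: -40 means 40% of the cells present at the start died, and -100 means all died.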 A number with no mark means an inactive call. Calls of active or inactive are those of the source. How the source made its calls: active means growth percent below 10; inactive means the rest.

This assay has as its system NCI-H460 lung. Briefly: NCI-60 one-dose screen, 48 h (100 = growth as untreated, 0 = no growth, -100 = all killed). Conditions: 10 µM unless noted.
With `COc1cc2[nH]c(C(=O)c3cc(OC)c(OC)c(OC)c3)c(N)c2cc1C#CC1CC1`, the growth was 13.5%.

`COc1cc2c(cc1OC)C(=O)/C(=C/c1cc(-c3ccc4c(c3)OCO4)n[nH]1)C2`: the growth is -82.2% (active).

As for `NS(=O)(=O)c1ccc(CCNC(=O)/C=C/c2ccc(Cl)cc2)cc1`, the growth is 98%.

Turning to `C/C(=N/NC(N)=S)C(=O)O`, the growth was 99.3%.

On to `Cc1ccc(-c2ccc(Nc3ccccc3)nn2)cc1S(N)(=O)=O`, for which the growth was 82.9%.

Consider `CCC(c1ccc(OC)cc1)C(CC)c1ccc(O)c(CN2CCCCC2)c1` (centres undefined), for which the growth was 77.1%.

As for `COc1cc(-c2cc(-c3nc4ccc(F)cc4[nH]3)[nH]n2)cc(OC)c1OC`, the growth is 33.5%.

With `COc1cccc(NC(=O)c2sc3nc4c(cc3c2N)C(=O)CCC4)c1`, the growth is 1.73% (active).

For `NC1(N)C=CC2=C(C=C1)C1(N)C3=C(C=CC(N)(N)C=C3)N2C2(N)C3=C(C=CC(N)(N)C=C3)N1C1=C2C=CC(N)(N)C=C1`, the growth is 94.6%.

In the case of `COc1ccc(-c2nc3ccccn3c2-c2nc3ccc(Cl)cc3[nH]2)cc1`, the growth was 98.8%.

Consider `O=c1c(CNc2ccc(S(=O)(=O)Nc3nccs3)cc2)coc2ccccc12`, for which the growth was 102%.

As to `CN1CCN(c2nc(-c3cccc4ccccc34)nc3sc4c(c23)CCCCCC4)CC1`, the growth is 91.4%.

As to `COc1ccc2nc(-c3cc(-c4cc(OC)c(OC)c(OC)c4)n[nH]3)[nH]c2c1`, the growth is 25.2%.

As for `COc1cccc(-c2nn(-c3ccccc3)cc2-c2ccnc(NCCNS(=O)(=O)c3ccc(Cl)cc3)c2)c1`, the growth is 32.9%.

Values taken from PubChem BioAssay (NCI).
